TDP1 cell noCPT: qHTS for Inhibitors of human tyrosyl-DNA phosphodiesterase 1 (TDP1): qHTS in cells in absence of CPT. DT40 Tdp1-/- hTDP1 cells, no CPT, ATP luminescence, 48 h. Potency, µM (series often up to 46.2 µM), for inactives: at the top dose activity change, negative = growth inhibition, usual class: inhibitors. hit rate 15% among 420,000; also: % is scaled to controls: 0 for no effect and ±100 for the full control effect; nearly all actives have a fitted effect of over 55% in size
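Chicken DT40 Tdp1-/- cells stably complemented with human TDP1 were seeded at 400 cells/well with DMSO in place of 20 nM camptothecin. After compound pinning, cells grew at least 48 hr at 37 °C; viability read by CellTiter-Glo luminescence.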
HepG2 tox: qHTS for Inhibitors of TGF-b: Cytotox Counterscreen; HepG2 CAGA-GFP viability, ATP luminescence, 18 h; Potency, µM (titrated, usually from 46.1 µM), inactives show at the highest dose activity change, negative = cytotoxicity, actives largely listed as cytotoxic; hit rate 0.76% among 410,000; AID 588856, 2011
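HepG2 CAGA-GFP cells (1000/well, DMEM with 1% FBS) received compound, then TGF-beta at 500 pg/mL final, and were incubated 18 hours at 37 degrees C. Viability was read by CellTiter-Glo luminescence. Media-only wells were set as complete cell-killing and DMSO as no toxicity.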
TGFb inhibitor: qHTS for Inhibitors of TGF-b; AID 588855, 2011; hit rate 1.2% among 410,000; HepG2 CAGA-GFP TGF-b/SMAD3 reporter, GFP fluorescence, 18 h; TGF-beta stimulated, 500 pg/mL final; Potency, µM (series often up to 46.1 µM), inactives show at the highest dose activity, negative = inhibition, hits mostly inhibitors; also: % is scaled to controls: 0 for no effect and ±100 for the full control effect; nearly all actives have a fitted effect of over 65% in size
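Read-out: total well GFP (ex488/em500-530) summed from mean per-cell fluorescence. Cells: HEPG2 CAGA-GFP, 1% FBS DMEM, 18 h at 37 degrees C with 500 pg/mL final TGF-beta. Unstimulated wells served as the full-inhibition control; stimulated DMSO wells = 0%.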
HT1080NT lethal: qHTS for induction of synthetic lethality in tumor cells producing 2HG: qHTS for the HT-1080-NT fibrosarcoma cell line; HT-1080-NT fibrosarcoma viability, CellTiter-Glo ATP luminescence, 48 h; hit rate 1.6% among 360,000; AID 686970, 2013; Potency, µM (doses to about 46.1 µM), for inactives: at the top dose activity, negative = less viability, actives largely listed as cytotoxic;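 also: NT is the 2HG producing partner of a matched IDH1 knockdown line; 0% = DMSO-treated cells and -100% = media-only wells without cells; nearly all actives have a fitted effect of over 55% in size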
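Viability of the 2HG-overproducing fibrosarcoma line after 48 hours of compound exposure at 37 degrees C was determined by luminescence with CellTiter-Glo, and concentration-effect curves were then fitted and categorized.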
TDP1 cell CPT: qHTS for Inhibitors of human tyrosyl-DNA phosphodiesterase 1 (TDP1): qHTS in cells in presence of CPT | Potency, µM (series often up to 46.2 µM), without a hit: top-dose activity change, negative = growth inhibition, usual class: inhibitors | hit rate 12% among 420,000 | AID 686979, 2013 | chicken DT40 Tdp1-/-;hTDP1 cells + 20 nM CPT, ATP luminescence, 48 h; also: % is scaled to controls: 0 for no effect and ±100 for the full control effect; nearly all actives have a fitted effect of over 55% in size
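Chicken DT40 Tdp1-/- cells complemented with human TDP1, 400 cells/well, exposed to compounds plus 20 nM camptothecin for at least 48 h at 37 C; viability read as ATP content by CellTiter-Glo luminescence.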
HT1080 IDH1KD tx: qHTS for induction of synthetic lethality in tumor cells producing 2HG: qHTS for the HT-1080-IDH1KD cell line. HT-1080 IDH1 knockdown viability, ATP luminescence, 48 h. Potency, µM (titrated, usually from 46.1 µM), for the others: top-dose activity, negative = toxicity, most hits filed as cytotoxic. hit rate 2% among 360,000. AID 686971, 2013;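 also: 0% = DMSO wells and -100% = cell-free medium wells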
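Viability of IDH1-knockdown HT-1080 fibrosarcoma cells was assessed by CellTiter-Glo after 48 h at 37 °C with titrated compound; concentration-effect curves were classified by fit quality and response size.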
* hit, by the source's call; u = inconclusive; x = not tested or not shown; [ ] = dose if it differs, or a comment. Sampled rows, rich in hits. Any-hit rate of the full collection: about 17%. Calls follow the shape of the dose curve; as a rule, active = well fitted curve in the direction sought with a large enough effect; inconclusive = small, poorly fitted or top-dose-only effect, or another doubt; inactive = no such curve, though single readings can be large; an effect the other way counts as inactive or inconclusive. Potency is read from the fitted curve at half-maximal effect.

SMILES	TDP1 cell noCPT	HepG2 tox	TGFb inhibitor	HT1080NT lethal	TDP1 cell CPT	HT1080 IDH1KD tx
COc1ccc(CC(=O)NCc2ccc3c(c2)cc(C)n3C)cc1OC	15µM*	-26%	-29%	8%	-27%	-1%
Cc1ccc(-n2ncc(C(=O)NCc3cccs3)c2C2CCN(C(=O)OC(C)(C)C)CC2)c(C)c1	u	-26%	u	x	u	x
CCOC(=O)CC1(NC(=O)c2cc(COc3c(F)cccc3F)on2)CCCCC1	8.2µM*	-21%	-21%	-5%	12µM*	-5%
COc1cc2[nH]c(=O)n(Cc3ccc(C(=O)NCc4ccccc4)cc3)c(=O)c2cc1OC	u	-16%	-40%	x	18µM*	x
CCN(C[C@H]1N[C@@](Cc2ccccc2)(C(=O)OC)[C@H]2C(=O)N(C)C(=O)[C@@H]12)S(=O)(=O)c1ccc(OC)cc1	15µM*	1%	2%	2%	15µM*	2%
Cc1ccccc1NC(=O)C(C)Sc1nnc(-c2ccncc2)n1CC1CCCO1 (stereo not drawn)	-13%	-19%	1%	1%	-5%	-4%
CCOc1ccc(/C=N/NC(=O)CSc2n[nH]c(=O)[nH]c2=O)cc1OC	-7%	-1%	-1%	1%	-4%	3%
COc1ccc(-c2nc3c(c(SCc4ccc(Br)cc4)n2)Cc2c(CO)cnc(C)c2O3)cc1	4.1µM*	-5%	-26%	x	u	x
CC(C)C(N)c1csc(NC(=O)Nc2cccc(C(F)(F)F)c2)n1 (stereo not drawn)	15µM*	-99%	u	21µM*	15µM*	23µM*
CC(=O)N1CCCc2cc(S(=O)(=O)N3CCN(c4ccc(F)cc4)CC3)ccc21	16µM*	-11%	u	x	23µM*	x
Cc1ccccc1N1CCN(C2CCCN(C(=O)CCn3cnnn3)C2)CC1 (stereo not drawn)	-17%	12%	3%	-5%	1%	19%
CN(C(=O)Cn1nc(C(=O)O)c2ccccc2c1=O)C1CCCCC1	3%	-2%	-8%	2%	14%	1%
N#Cc1ccc(C(=O)Nc2ccc(Cl)c(-c3nc4cc(Cl)ccc4o3)c2)c(F)c1	18µM*	-22%	-4%	x	23µM*	x
O=S(=O)(Nc1ncccn1)c1ccccc1	16µM*	1%	1%	2%	u	3%
COCCCn1cnnc1SC(C)C(=O)Nc1ccc(S(=O)(=O)N2CCOCC2)cc1 (stereo not drawn)	3%	-4%	12%	1%[9.24 µM]	2%	4%
Cc1ccc(N=Nc2ccc(O)c3ncccc23)cc1C	2.3µM*	-14%	3%	u	2.3µM*	u
CCc1ccc(-c2cc(C)no2)cc1S(=O)(=O)N1CCN(c2cccc(Cl)c2)CC1	0.65µM*	5%	-12%	x	1µM*	x
Nc1cc(=O)[nH]c(=S)[nH]1	-14%	-4%	14%	x	1%	x
CCCCn1c(-c2csc(CC)c2)n[nH]c1=S	u	-26%	-14%	1%	21µM*	8%
Cc1ccccc1Cn1c(CN2CCc3ccccc3C2)nc2c1c(=O)n(C)c(=O)n2C	21µM*	-29%	u	u	u	u
COc1ccc(NC(=O)CC2C(=O)N(C)C(=S)N2CCc2ccc(F)cc2)cc1 (stereo not drawn)	u	-12%	u	u	u	u
COCCN(Cc1ccc(C)cc1)C(=O)[C@H]1O[C@@H](n2cnc3c(N)ncnc32)[C@H](O)[C@@H]1O	13%	2%	u	17%	20%	20%
CC(=O)c1sc(NC(=O)c2ccccc2)nc1-c1ccccc1	-22%	-21%	-11%	-3%	-17%	-1%
O=C(Nc1nc2c(s1)CCCC2)c1ccc(Br)s1	29µM*	-32%	-21%	u	16µM*	u
COc1ccc(Nc2c3c(nc4ccccc24)CCC3)cc1	21µM*	-47%	11µM*	23µM*	u	u
SMILES	TDP1 cell noCPT	HepG2 tox	TGFb inhibitor	HT1080NT lethal	TDP1 cell CPT	HT1080 IDH1KD tx
O=C(Nc1ccccc1)/C(=C/c1ccc(O)cc1)NC(=O)c1ccco1	4%	-12%	3%	10%	12%	6%
COc1ccc(/C=C2\SC(N3CCCCC3)=NC2=O)cc1	u	-25%	-3%	-1%	12µM*	-15%
O=C(CNC(=O)c1ccncc1)N/N=C/c1ccccc1[N+](=O)[O-]	8%	-2%	-9%	18%	3%	21%
CCOc1ccc2nc(NCCCNC(=O)c3cc(OC)c(OC)c(OC)c3)c(C#N)cc2c1	16µM*	-11%	-7%	3%	13µM*	10%
CC(=O)Nc1ccc(Nc2nc3c(S(=O)(=O)c4cccc(Cl)c4)nnn3c3ccsc23)cc1	-15%	-32%	-7%	x	u	x
Cc1ccc(CNC(=O)C2CCN(S(=O)(=O)c3ccc(F)cc3)CC2)cc1	-23%	-70%	u	x	-20%	x
CCc1cccc(CC)c1NC(=O)C(CC)n1nc(C)n2c(cc3cc(C)ccc32)c1=O (stereo not drawn)	21µM*	-2%	-12%	x	u	x
NS(=O)(=O)c1ccc(CCNC(=O)c2cc(-c3ccc(Br)cc3)nc3ccccc23)cc1	8.2µM*	-83%	u	u	9.2µM*	u
CCOC(=O)[C@]12CCCC=C1N(CCC1=CCCCC1)C(=O)[C@H](CC(=O)N1CCC(c3ccccc3)CC1)C2	15µM*	x	x	u	u	u
Cn1c(=O)c2c(nc(CN3CCCCC3)n2CCc2ccccc2)n(C)c1=O	u	-17%	0%	1%	-15%	-10%[9.24 µM]
O=C(NC(=S)N1CCN(c2ccc([N+](=O)[O-])cc2)CC1)c1ccc(F)cc1	26µM*	-9%	u	-12%	u	-7%

High-throughput results: PubChem BioAssay, National Center for Advancing Translational Sciences (NCATS)
